Bioassay records (PubChem)
HT1080NT lethal = kills 2HG-producing HT-1080-NT fibrosarcoma cells. AID 686970. 360,000 tested, 1.6% active. Potency, µM (highest dose often 46.1 µM), without a hit: top-dose activity, negative = less viability, actives largely listed as cytotoxic. HT-1080-NT fibrosarcoma viability, CellTiter-Glo ATP luminescence, 48 h;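 also: NT is the 2HG producing partner of a matched IDH1 knockdown line; potency is read from the fitted curve at half-maximal effect; 0% = DMSO-treated cells and -100% = media-only wells without cells; nearly all actives have a fitted effect of over 55% in size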
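Viability by CellTiter-Glo luminescence after 48 h compound exposure at 37C of HT-1080-NT cells (750/well, RPMI, 5% FBS). % activity scaled between DMSO wells and medium-only wells, then curve-fitted and categorized by curve class.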
DT40 TDP1 CPT = growth inhibition of DT40 Tdp1-/-;hTDP1 cells with camptothecin (screen for TDP1 inhibitors). chicken DT40 Tdp1-/-;hTDP1 cells + 20 nM CPT, ATP luminescence, 48 h. Potency, µM (doses to about 46.2 µM), for the others: at the highest dose activity change, negative = growth inhibition, most hits filed as inhibitors. 420,000 tested, 12% active. AID 686979; also: potency is read from the fitted curve at half-maximal effect; nearly all actives have a fitted effect of over 55% in size
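Cell growth measured by CellTiter-Glo luminescence after a minimum 48 h, 37 C compound exposure with 20 nM CPT in Tdp1-knockout DT40 cells stably expressing hTDP1, seeded 400/well; qHTS titration format.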
DT40 TDP1 no CPT = qHTS for Inhibitors of human tyrosyl-DNA phosphodiesterase 1 (TDP1): qHTS in cells in absence of CPT. DT40 Tdp1-/- hTDP1 cells, no CPT, ATP luminescence, 48 h. Potency, µM (series often up to 46.2 µM), without a hit: at the highest dose activity change, negative = growth inhibition, actives largely listed as inhibitors. 420,000 tested, 15% active. AID 686978, 2013; also: potency is read from the fitted curve at half-maximal effect; nearly all actives have a fitted effect of over 55% in size
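Cells were dispensed at 400 per well, compounds added by pin tool, plates incubated ≥48 hr at 37 °C, then CellTiter-Glo added for 30 min at room temperature before luminescence reading. Line: DT40 Tdp1-/- complemented with hTDP1; camptothecin omitted.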
IL-1B inflam inh = inhibitors of inflammasome signaling (IL-1 beta secretion); THP-1 LPS/ATP IL-1B secretion, AlphaLISA, 16 h; active compounds read low; activity change, % at 57.5 µM; 360,000 tested, 4.7% active; AID 743279; in the data active = activity change below about -50%; inconclusive = mostly about -30% to -49%
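Secreted IL-1B measured by AlphaLISA bead assay after 16 h compound exposure of THP-1 cells; compounds (final up to 57.5 uM) added 1 h before LPS (250 ng/mL) and ATP (1.25 mM) stimulation; lower signal means less secretion.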
ALOX12 inh = blocks human arachidonate 12S-lipoxygenase. purified 12hLO, xylenol orange hydroperoxide absorbance. P18054. Potency, µM (titrated, usually from 108 µM), inactives show top-dose activity change, negative = inhibition, most hits filed as inhibitors. 580,000 tested, 1.1% active. AID 1671190; also: potency is read from the fitted curve at half-maximal effect
Target sequence (P18054 whole entry, looked up): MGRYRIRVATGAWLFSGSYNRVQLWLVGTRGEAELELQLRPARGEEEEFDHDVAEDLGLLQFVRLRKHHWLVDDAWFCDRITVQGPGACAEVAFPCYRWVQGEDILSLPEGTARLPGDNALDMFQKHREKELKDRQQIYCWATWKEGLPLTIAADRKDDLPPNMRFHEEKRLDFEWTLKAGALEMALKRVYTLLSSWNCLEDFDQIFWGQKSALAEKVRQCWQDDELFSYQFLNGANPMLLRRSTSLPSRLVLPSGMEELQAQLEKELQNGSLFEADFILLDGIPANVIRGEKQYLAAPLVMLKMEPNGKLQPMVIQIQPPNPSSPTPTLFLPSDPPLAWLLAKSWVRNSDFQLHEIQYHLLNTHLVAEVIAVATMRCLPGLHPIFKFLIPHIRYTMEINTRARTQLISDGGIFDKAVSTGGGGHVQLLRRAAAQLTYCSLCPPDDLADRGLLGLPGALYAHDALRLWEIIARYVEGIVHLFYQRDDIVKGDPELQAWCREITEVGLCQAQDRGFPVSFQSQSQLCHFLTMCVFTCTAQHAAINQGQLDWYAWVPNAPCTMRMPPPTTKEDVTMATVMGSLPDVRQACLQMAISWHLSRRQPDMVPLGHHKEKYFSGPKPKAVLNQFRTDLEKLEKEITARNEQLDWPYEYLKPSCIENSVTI
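Purified human 12hLO at 150 nM in 25 mM Hepes, 0.01% Triton X-100, pH 7.0, preincubated 15 min at room temperature with compound. Reaction started with 40 uM arachidonic acid, 30 min at room temperature. Hydroperoxide measured by Fe-xylenol orange, 573/405 nm absorbance ratio.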
HT1080 IDH1KD tx = HT-1080 IDH1 knockdown cell toxicity (counter line) | HT-1080 IDH1 knockdown viability, ATP luminescence, 48 h | Potency, µM (highest dose often 46.1 µM), without a hit: top-dose activity, negative = toxicity, hits mostly cytotoxic | 360,000 tested, 2% active;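 also: potency is read from the fitted curve at half-maximal effect; 0% = DMSO wells and -100% = cell-free medium wells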
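Using the IDH1-knockdown HT-1080 line run in the same batch and compound series as the NT line, viability after 48 h at 37 °C was determined by CellTiter-Glo luminescence and expressed as % activity.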
Starred values were filed as active, the others as inactive; i = inactive; u = inconclusive; x = no result shown. Many of the other results were omitted from the sample, so hits are more common in it than they were. Unless noted, calls follow the shape of the dose curve; as a rule, active = well fitted curve in the direction sought with a large enough effect; inconclusive = small, poorly fitted or top-dose-only effect, or another doubt; inactive = no such curve, though single readings can be large; an effect the other way counts as inactive or inconclusive. Unless noted, % is scaled to controls: 0 for no effect and ±100 for the full control effect.

SMILES	HT1080NT lethal	DT40 TDP1 CPT	DT40 TDP1 no CPT	IL-1B inflam inh	ALOX12 inh	HT1080 IDH1KD tx
COc1ccc(C2CN=NC23CCCc2ccccc2C3=O)cc1 (centres undefined)	u	u	23µM*	7	0%	u
CC(C)CCC(=O)NCC(C)N1CCCC1 (centres undefined)	x	x	x	x	-86%	x
Cc1ccc(-c2nc3ncccn3c2NC2CCCCC2)o1	0%	u	u	-5	2%	-8%
CCOC(=O)c1c(C)n(-c2ccccc2)c2ccc(OC(=O)c3cccc(C)c3)cc12	x	u	u	x	-22%	x
Cc1ccc(S(=O)(=O)N(C)C)cc1NC(=O)c1cncc(Br)c1	u	13µM*	12µM*	46	0%	u
Nc1nc(-c2ccccc2)[nH]c(=O)c1N	1%	26µM*	u	-14	23%	2%
COc1cccc(C(=O)N2CCC3(CC2)NC(=O)N(c2ccc(F)cc2)N3)c1OC	x	x	x	x	4µM*	x
CCC(=O)N1CCc2cc(CNS(=O)(=O)c3ccc(Cl)s3)ccc21	x	u	16µM*	x	-26%	x
COc1ccc(C(=O)C2CCCN(Cc3cccn3-c3ccccn3)C2)c(OC)c1 (centres undefined)	6.5µM*	8.2µM*	6.5µM*	-93*	-2%	15µM*
CCCSc1ncc(CN2CCCC(c3nnc(CN(C)C)n3C)C2)cn1 (centres undefined)	x	x	x	x	26%	x
COc1ccc(S(=O)(=O)NCc2ccc(C(=O)NCCCN3CCCC(C)C3)cc2)cc1 (centres undefined)	12%	u	-11%	-52*	-13%	3%
CCc1cc(-c2n[nH]c(C)c2-c2ccccc2Cl)c(O)cc1OC	-23%	u	-29%	19	40µM*	u
C=C1C(=O)OC2C[C@@]3(C)CCCC(C)C3=CC12 (some centres undefined)	x	u	10µM*	x	x	x
Cc1ccccc1-c1nc2ccccc2s1	x	x	x	x	-22%	x
CN(C)CCN1CCCN(C(=O)CCc2ccccc2)c2ccccc21	x	x	x	x	14%	x
O=c1c2c(-c3ccc(Br)cc3)csc2ncn1-c1ccccc1	x	x	x	x	-13%	x
CCC(CO)NS(=O)(=O)c1cc(-c2n[nH]c(=O)c3ccccc23)ccc1C (centres undefined)	x	x	x	x	-58%	x
Cc1ccc(-c2noc(CN(C(=O)c3cccs3)C(C)C)n2)cc1	u	u	u	-78*	u	-5%
COC(=O)C(=O)CC(=O)c1ccc(C)s1	x	x	x	x	-65%	x
CCN(CC)c1ccc(C(=O)N/N=C(\C)c2ccc(OC)c(OC)c2)cc1	-13%	-4%	26µM*	6	7%	u
Cc1ccc(C)c(N2CCN(CCCNC(=O)c3cnn(-c4cccc(Cl)c4)c3C3CCN(C(=O)OC(C)(C)C)CC3)CC2)c1	x	4.6µM*	5.8µM*	x	u	x
O=C(NCCN1CCC(n2c(=O)[nH]c3ccccc32)CC1)c1cccc(Cl)c1	-26%	16µM*	u	u	u	-28%
CCc1cc(C(=O)N/N=C/c2ccc(O)cc2O)c2ccccc2n1	u	8.2µM*	u	131	i	u
COc1ccc(C(=O)NCc2nnc3c(-c4nc(C(C)C)no4)cccn23)cc1F	x	x	x	x	69%	x
Cc1ccc(NC(=O)CN(C)C(=O)c2cccc(-n3cccc3)c2)cc1	0%	15%	-4%	-8	35µM*	4%
O=C(COC(=O)/C(=C/c1cccs1)c1cccs1)NC(c1ccccc1)c1ccccc1	-6%	16µM*	16µM*	-15	-11%	-12%
